Assay results reported in PubChem BioAssay AID504467 (National Center for Advancing Translational Sciences (NCATS), 2011).
About 7,700 (2.3%) of roughly 330,000 compounds were called active. Where a call stands in place of a potency, no number is given. Not shown: some 26% with an inconclusive outcome. This is one part of a sample in which actives are shown more often than they occur. The call rests on the fitted dose curve; in most records, active means well fitted inhibition curve with a large enough effect; inconclusive means small, poorly fitted or top-dose-only effect, or effect the other way; inactive means flat fitted curve, though single readings scatter.

Test: qHTS screen for small molecules that inhibit ELG1-dependent DNA repair in human embryonic kidney (HEK293T) cells expressing luciferase-tagged ELG1; further: nearly all actives have a fitted effect of over 55% in size
Conditions: HEK293T ELG1-luciferase reporter, luminescence, 16 h, DNA damage induced by 5-fluorouridine; series mostly up to 46.1 µM
Source text: NIH Molecular Libraries Probe Production Network [MLPCN] NIH Chemical Genomics Center [NCGC] MLPCN Grant: 1 R03 MH092164-01 Assay Provider: Kyungjae Myung, NHGRI, NIH Keywords: MLPCN, qHTS, NCGC, genotoxicity, cancer Assay Overview: Cancer cells divide rapidly compared to normal cells in the body. During cell division, cancer cells need to duplicate their genome by DNA replication. The failure of genome duplication leads to cancer cells' death. Therefore, inhibitors of DNA replication could specifically kill cancer cells. Based on this concept, many chemotherapeutic agents were developed and have been used to treat cancer patients. However, there are a limited number of agents available in the clinical setting, and some of those that do exist have low efficacy and severe side effects. Therefore, if we can find the compounds that effectively block DNA replication either by directly damaging DNA or by inhibiting other cellular mechanisms, the options for cancer treatment will be broadened. With this in mind, we developed a quantitative high-throughput ELG1-luciferase reporter gene assay. Small molecules that specifically block ELG1 function in response to DNA damage can be identified by monitoring the suppression of luciferase activity. Since ELG1 defines a pathway for repairing DNA damage, agents blocking ELG1 function can be used to sensitize cancer cells to chemotherapeutic agents whose mechanism of action involves the induction of DNA damage.
Assay Protocol Summary: For genotoxicity screening, 2,000 cells in 4 uL/well were dispensed into white, solid-bottom 1536-well plates using a solenoid-based dispenser. Following transfer of 1 uL 5-Fluorouridine and 23 nL compound or DMSO vehicle by a pin tool, the plates were incubated 16 hr at 37 °C and 5% CO2. 5 ul ONE-Glo (Promega) was then added to each plate and following a 30 min incubation at room temperature, luciferase activity was quantified on a ViewLux CCD-based plate reader.
Potency means the concentration at half of the fitted maximal effect.

Structure (SMILES) | Potency
COc1ccccc1NC(=O)N1C[C@@H]2C[C@@H](C1)c1cccc(=O)n1C2 | inactive
O=C(c1cc2nc(-c3ccccc3)cc(-c3ccccc3)n2n1)N1CCC2(CC1)OCCO2 | 20.6 µM (active)
O=C(O)c1ccccc1NC(=O)C1C2CCC(O2)C1C(=O)O (stereo not given) | inactive
CC(=O)Nc1ccc(C(=O)C(Cc2ccccc2)N(C)C)cc1 (stereo not given) | inactive
Cc1nc2ccccc2c(=O)n1-c1ccc(Cl)cc1Cl | inactive
COC(=O)C1=C(c2cccc(OCc3ccccc3)c2)C[C@@H]2CC[C@H]1N2C(=O)NCc1ccc(Br)cc1 | inactive
O=C(NC(=S)N1C[C@H]2C[C@H](C1)c1cccc(=O)n1C2)c1ccc(F)cc1 | inactive
COc1ccc(CNCCc2ccc3c(c2)OCO3)c(OC)c1OC | inactive
C[C@]12CCC3C(CC[C@H]4C[C@@H](O)CC[C@]34C)C1CC[C@@H]2O (stereo not given in full) | inactive
Cc1c(Oc2cc(NN3CCCCC3)c([N+](=O)[O-])cc2[N+](=O)[O-])cccc1[N+](=O)[O-] | inactive
c1cc2c(cc1C1OCC3C(c4ccc5c(c4)OCO5)OCC13)OCO2 (stereo not given) | inactive
Oc1cc2c(cc1CN1CCN(c3ccccc3)CC1)OCO2 | inactive
COC(=O)C1=C(c2ccc(Cl)c(C(F)(F)F)c2)C[C@@H]2CC[C@H]1N2C(=O)NC1CC1 | inactive
CCN1C(=O)C(=Cc2c(C)n(CC(=O)NCC3CCCO3)c3ccccc23)C(=O)N(CC)C1=S (stereo not given) | inactive
COc1ccc(N2C(=O)/C(=C/c3ccco3)C(=O)NC2=S)cc1 | inactive
CCc1ccc(OCC(=O)N2CCN(CC(=O)Nc3ccccc3Cl)CC2)cc1 | inactive
Cc1ccccc1NC(=O)COC(=O)c1cc(C)n(C2CC2)c1C | inactive
Cc1ncoc1C(=O)NCCC(c1ccccc1)c1ccccc1 | 20.6 µM (active)
O=C(c1cc(-c2ccncc2)nc2ccccc12)N1CCC2(CC1)OCCO2 | inactive
COc1cc(Cn2c(N)c(C(=O)NCc3ccco3)c3nc4ccccc4nc32)cc(OC)c1OC | 3.26 µM (active)
O=c1[nH]c(O)c(C=Nc2cc(F)cc(F)c2)c(=O)[nH]1 | inactive
O=C(Cc1ccc(Cl)cc1)NCCN1CCN(C(=O)Cc2ccc(Cl)cc2)CC1 | inactive
O=C(/C=C/c1cccs1)c1cc(Cl)ccc1OC(=O)N1CCOCC1 | 18.4 µM (active)
COC(=O)C1=C(c2cccc(OCc3ccccc3)c2)C[C@@H]2CC[C@H]1N2C(=O)NNCc1ccccc1 | inactive
Cc1ncc(CC(=O)n2cc(C(=O)c3cc(Cl)ccc3O)cn2)s1 | 20.6 µM (active)

Structure (SMILES) | Potency
c1ccc(CC2CCCCN2)cc1 (stereo not given) | inactive
COc1cc(-n2c(=S)[nH]c3ccc(C)cc3c2=O)c(Cl)cc1Cl | 16.4 µM (active)
COC(=O)C1=C(c2ccc(Cl)c(C(F)(F)F)c2)C[C@@H]2CC[C@H]1N2C(=O)NC(C)C | inactive
CN(c1ccccc1)c1ccc([N+](=O)[O-])c2nonc12 | inactive
COc1ccc(CNCCc2c[nH]c3ccccc23)cc1OC | inactive
COc1ccc2[nH]c3c(c2c1)CCN[C@H]3C | inactive
Cc1cccc(NC(=O)N2CC3CC(C2)c2cccc(=O)n2C3)c1 (stereo not given) | inactive
O=C(c1ccccc1[N+](=O)[O-])N1CCC2(CC1)OCCO2 | inactive
CCOC(=O)C(O)(c1ccc(NC(=O)c2ccco2)c(OC)c1)C(F)(F)F (stereo not given) | inactive
CCC(C)n1c(O)c(/C=N/Nc2nc3c(c(=O)n(C)c(=O)n3C)n2C)c(=O)[nH]c1=S (stereo not given) | 23.1 µM (active)
COC(=O)[C@@H]1C(OC(=O)c2ccccc2)CC2CCC1N2C (stereo not given in full) | inactive
C[C@]12CC[C@H](O)CC1=C([N+](=O)[O-])CC1C2CC[C@@]2(C)C1CC[C@@H]2O (stereo not given in full) | inactive
CCCCCCCCCCCCn1ccc(=N)cc1 | 5.8 µM (active)
CC(Cc1ccccc1)NCCC(c1ccccc1)c1ccccc1 (stereo not given) | inactive
CCC(=O)c1ccc(OCC(=O)N2CCN(CC(=O)Nc3ccc(C)cc3)CC2)cc1 | inactive
CC[C@H]1CN2CCc3cc(OC)c(OC)cc3[C@@H]2C[C@@H]1C[C@H]1NCCc2cc(OC)c(OC)cc21 | 0.259 µM (active)
CC1CCC(N(C)C2CCN(C)CC2)CC1 (stereo not given) | inactive
CCOc1cccc(=NC2CCCCC2)c2c(C)[nH]c(C)c12 | 10.3 µM (active)
COc1cccc(OC)c1C(=O)NC(=S)N1C[C@H]2C[C@H](C1)c1cccc(=O)n1C2 | inactive
CCCCn1c(=O)c(C(=O)Nc2ccccc2Cl)c(O)c2ccccc21 | inactive
CCCCCn1c(=O)c(C(=O)NCc2ccccc2)c(O)c2ccccc21 | inactive
CN(C)CCN(CC1CCCN(Cc2ccccc2F)C1)C(=O)Cc1ccc(F)c(F)c1 (stereo not given) | inactive
CCN(CC)C(=O)Oc1ccc(NC(=O)N2CCOCC2)cc1 | inactive
COC(=O)C1=C(c2ccc(F)cc2OCc2ccccc2)C[C@@H]2CC[C@H]1N2C(=O)NCc1ccc(C(C)(C)C)cc1 | inactive
COC1=CC=C2[C@H]3Cc4ccc(OC)c5c4[C@@]2(CCN3C)C1O5 (stereo not given in full) | inactive
